Test [1] is described as follows: Nuclear factor erythroid 2-related factor 2/antioxidant responsive element (Nrf2/ARE) small molecule agonists: qHTS cell viability counter screen in human keratinocytes (AID 1919968; active = well fitted curve in the direction sought with a large enough effect in the repeat runs; an effect the other way counts as inactive or inconclusive; also: nearly all actives have a fitted effect of over 55% in size; also: potency is read from the fitted curve at half-maximal effect). Put shortly: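 In human HaCaT keratinocytes stably expressing an ARE-driven luciferase, compound exposure lasted 23 h at 37 C under 5% CO2. Viable cells are quantified with a protease-based fluorogenic reagent (CellTiter-Fluor) read 1 h after addition.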

A short description of test [2]: Nuclear factor erythroid 2-related factor 2/antioxidant responsive element (Nrf2/ARE) small molecule agonists: luciferase reporter gene qHTS assay in human keratinocytes (AID 1919969). Also: nearly all actives have a fitted effect of over 35% in size. Also: potency is read from the fitted curve at half-maximal effect. For orientation: Reporter assays use an easily measured gene product as a stand-in for the process of interest.
Test [3] deals with KiSS-1 receptor (Homo sapiens) (UniProt Q969F8). Put plainly: Human kisspeptin (KISS1R) small molecule agonists, calcium flux assay in KISS1R-HEK293 cells (AID 1920064; active = well fitted curve in the direction sought with a large enough effect in the repeat runs; an effect the other way counts as inactive or inconclusive). In short, it runs like this:
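Concentration-response testing used 15 concentrations in triplicate on human KISS1R-expressing HEK293 cells. Calcium-dependent fluorescence (Ex/Em 480/540) was followed kinetically for 3 min after compound transfer.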
On the technique in general: Calcium assays in cells follow changes in intracellular calcium, usually with a dye or a luminescent sensor.

Test [4] can be described thus: G protein-coupled receptor (GPCR) small molecule agonists, calcium flux assay: HEK293 wild type cell line counter screen (AID 1920065). In short, it runs like this:
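Fluorescence intensity signals activation. After overnight (18 h) culture and a 1 h calcium dye load at 37 C, compounds are added by pin tool and the plate read at 480/540 nm for 3 min in 1 s steps.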

Test [5] can be described thus: p53 small molecule agonists, cell-based qHTS assay with human liver microsomes (AID 1963577).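 Also: p53 response element beta-lactamase reporter cells with liver microsomes plus NADPH.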 In short, it runs like this: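 16 h, 37 C exposure of p53RE-bla cells to compounds with human liver microsomes and NADPH (0.5 mg/mL final each); detection via LiveBLAzer mixture, 2 h dark at room temperature.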
The nature of test [6]: p53 small molecule agonists, cell-based qHTS assay with rat liver microsomes (AID 1963578). Put shortly:
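With rat liver microsomes and NADPH present (0.5 mg/mL final each), p53RE-bla cells are treated with compound for 16 h at 37 C. LiveBLAzer detection mixture is then applied for 2 h at room temperature in the dark.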
(In qHTS, concentration-response curves come from the screen itself.)

The nature of test [7]: p53 small molecule agonists, cell-based qHTS assay with human liver microsomes: qHTS cell viability counter screen (AID 1963579). Also: nearly all actives have a fitted effect of over 45% in size. In short, it runs like this:
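In this multiplexed counter screen, the reporter plates were subsequently treated with CellTiter-Glo so that cell viability, reflected by luminescence, could be recorded for p53RE-bla cells dosed 16 h with compounds under microsomal activation (HLM and NADPH).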

Test [8] in a line: p53 small molecule agonists, cell-based qHTS assay with rat liver microsomes: qHTS cell viability counter screen (AID 1963580). Also: nearly all actives have a fitted effect of over 45% in size. Also: potency is read from the fitted curve at half-maximal effect. Put shortly: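 Counter screen for cytotoxicity under metabolic activation: rat liver microsomes and NADPH, 0.5 mg/mL final each, added with compounds to p53RE-bla HCT-116 cells; 16 h at 37 C, then ATP luminescence read.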
Test [9] is described as follows: p53 small molecule agonists, cell-based qHTS assay: qHTS cell viability counter screen (AID 1963581). Also: nearly all actives have a fitted effect of over 45% in size. Put shortly:
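Luminescence from CellTiter-Glo, reflecting ATP content, serves as the cytotoxicity measure; it is taken after the 2 h reporter substrate step in HCT-116 p53RE-bla cells dosed for 16 h at 37 C.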

Test [10] in a line: p53 small molecule agonists, cell-based qHTS assay (AID 1963582; active = well fitted activation curve with a large enough effect in the signal ratio in the repeat runs, not every such curve was filed as active; the % refers to the signal ratio). Put shortly: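 After plating, p53RE-bla cells sat 5 h in the incubator; compounds or DMSO vehicle were pinned in; a 16 h incubation at 37 C followed; FRET substrate was added and, 2 h later at RT, fluorescence was measured.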
Test [11] has as its target 5-hydroxytryptamine receptor 2A (Homo sapiens) (UniProt P28223). Kind of test: 5-hydroxytryptamine receptor 2A (HTR2A) small molecule antagonists, cell-based qHTS assay (AID 1963586). Also: nearly all actives have a fitted effect of over 45% in size. In short, it runs like this:
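CHO cells stably expressing human HTR2A were plated for 18 h at 37 C, then loaded with calcium dye for 1 h. Compounds were preincubated 5 min at room temperature before DOI (4 nM solution) was added. Kinetic fluorescence was read for 3 min.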

Test [12] shares this target. Kind of test: 5-hydroxytryptamine receptor 2A (HTR2A) small molecule agonists, cell-based qHTS assay (AID 1963587). Also: nearly all actives have a fitted effect of over 30% in size. In short, it runs like this: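 HTR2A-CHO cells, plated 18 h at 37 C/5% CO2, dye-loaded 1 h at 37 C; compounds in DMSO added by pin tool (agonist mode). Intracellular calcium flux read as kinetic fluorescence on FDSS over 2 min at 1 s intervals.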
The target in test [13] is Muscarinic acetylcholine receptor M1 (Homo sapiens) (UniProt P11229). Kind of test: Cholinergic receptor muscarinic 1 (CHRM1) small molecule antagonists, cell-based qHTS assay (AID 1963588). Also: nearly all actives have a fitted effect of over 40% in size. In short, it runs like this:
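Compounds were tested at 15 concentrations in three independent runs. Dye-loaded CHRM1-CHO cells were exposed 5 min at room temperature before stimulation by acetylcholine added at 50nM. Intracellular calcium was read kinetically on FDSS for 3 min.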

Test [14] has the same target. Put plainly: Cholinergic receptor muscarinic 1 (CHRM1) small molecule agonists, cell-based qHTS assay (AID 1963589). Also: nearly all actives have a fitted effect of over 35% in size. In short, it runs like this: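 Fluorescent calcium dye reports M1 activation in stably transfected CHO cells. Compounds, 15 concentrations, added after 1 h dye loading at 37 C; kinetic reading at 1 sec intervals.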
Test [15] is described as follows: cAMP Responsive Elements (CRE) small molecule agonists, cell-based qHTS assay (AID 1963590). Put shortly: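 Compound exposure lasted 3 h at 37 C/5% CO2 in CRE-bla HEK 293T cells grown in assay medium with 10% dialyzed FBS and 25 mM HEPES. Reporter signal came from LiveBLAzer B/G FRET substrate, 2 h, room temperature.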
Test [16] is described as follows: cAMP Responsive Elements (CRE) small molecule antagonists, cell-based qHTS assay (AID 1963591; active = well fitted inhibition curve with a large enough effect in the signal ratio in the repeat runs, not every such curve was filed as active; the % refers to the signal ratio). In short, it runs like this:
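Stimulation used NKH477 at a final 0.25 uM for 3 h in compound-treated CRE-bla HEK293T cells, seeded 18 h beforehand. Reporter activity was measured with LiveBLAzer B/G FRET substrate after 2 h at room temperature.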

Test [17] addresses Beta-2 adrenergic receptor (Homo sapiens) (UniProt P07550). Put plainly: Adrenergic beta2 receptor (ADRB2) small molecule antagonists, cell-based qHTS assay (AID 1963592). Also: series mostly up to about 92 µM; nearly all actives have a fitted effect of over 50% in size. In short, it runs like this:
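Assay format: CHO-ADRB2 cells, 18-20hr seeding at 37C/5% CO2, then compound plus 1nM isoproterenol agonist mix for 0.5hr RT. Homogeneous time-resolved fluorescence cAMP detection after 1hr, expressed as 665/615 nm ratio.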

Test [18] deals with D(2) dopamine receptor (Homo sapiens) (UniProt P14416). Put plainly: Dopamine D2 receptor (DRD2) small molecule agonists, cell-based qHTS assay (AID 1963594). Also: nearly all actives have a fitted effect of over 35% in size. Put shortly:
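HEK293 cells stably expressing DRD2 were cultured 24 h at 37 C, then given Ro20-1724 (0.1 mM final) and compounds for 10 min at room temperature. NKH477 (200nM) was then added for 30 min. cAMP was read by HTRF.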

Test [19] shares this target. Kind of test: Dopamine D2 receptor (DRD2) small molecule antagonists, cell-based qHTS assay (AID 1963595; active = well fitted inhibition curve with a large enough effect in the signal ratio in the repeat runs, with a control signal flat; the % refers to the signal ratio). In short, it runs like this: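 Antagonist mode in DRD2-HEK293 cells: after compound addition with 0.1 mM Ro20-1724, cells received quinpirole (12 nM) and NKH477 (200 nM) for 30 min at room temperature; HTRF cAMP read after 1 h detection.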
For test [20], the target named is Beta-2 adrenergic receptor (Homo sapiens) (UniProt P07550). Put plainly: Adrenergic beta2 receptor (ADRB2) small molecule agonists, cell-based qHTS assay (AID 1963593).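 Also: CHO cells stably overexpressing human ADRB2.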 In short, it runs like this: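 CHO cells stably over-expressing ADRB2 were plated overnight at 37C, then dosed with compounds plus a stimulation mix containing 100uM IBMX and 25uM Ro-20-1724 for 0.5hr at room temperature. cAMP was measured by HTRF competition, 1hr.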
Sequence of Beta-2 adrenergic receptor (Homo sapiens) (P07550 whole entry, looked up): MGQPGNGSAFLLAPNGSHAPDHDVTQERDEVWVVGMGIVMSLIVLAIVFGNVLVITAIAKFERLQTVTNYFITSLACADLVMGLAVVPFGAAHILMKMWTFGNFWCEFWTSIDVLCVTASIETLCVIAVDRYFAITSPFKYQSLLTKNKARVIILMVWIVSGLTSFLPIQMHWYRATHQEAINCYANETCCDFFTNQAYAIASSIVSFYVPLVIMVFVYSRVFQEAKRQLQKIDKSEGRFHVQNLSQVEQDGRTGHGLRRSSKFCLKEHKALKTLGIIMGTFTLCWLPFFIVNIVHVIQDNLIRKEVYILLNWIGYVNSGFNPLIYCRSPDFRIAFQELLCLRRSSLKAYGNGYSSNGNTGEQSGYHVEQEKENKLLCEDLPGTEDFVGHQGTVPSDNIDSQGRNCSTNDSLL

Unmarked numbers belong to inactive results. Records with an inconclusive call do not appear. Calls of active or inactive are those of the source. Unless noted, calls follow the shape of the full dose curve.
% is scaled to controls: 0 for no effect and ±100 for the full control effect.

Sequence of 5-hydroxytryptamine receptor 2A (Homo sapiens) (P28223 whole entry, looked up): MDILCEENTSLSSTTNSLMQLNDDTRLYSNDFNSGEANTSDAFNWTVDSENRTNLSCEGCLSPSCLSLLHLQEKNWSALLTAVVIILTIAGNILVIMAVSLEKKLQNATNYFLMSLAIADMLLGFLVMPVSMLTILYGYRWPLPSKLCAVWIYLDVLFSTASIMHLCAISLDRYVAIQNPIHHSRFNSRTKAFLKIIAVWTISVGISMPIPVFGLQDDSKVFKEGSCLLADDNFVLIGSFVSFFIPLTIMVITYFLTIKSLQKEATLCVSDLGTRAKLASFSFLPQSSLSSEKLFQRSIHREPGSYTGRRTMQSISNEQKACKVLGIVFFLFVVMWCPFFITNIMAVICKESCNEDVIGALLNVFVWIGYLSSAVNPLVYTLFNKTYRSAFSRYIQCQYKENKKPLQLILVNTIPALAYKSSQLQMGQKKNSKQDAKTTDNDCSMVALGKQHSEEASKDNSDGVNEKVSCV
Sequence of KiSS-1 receptor (Homo sapiens) (Q969F8 whole entry, looked up): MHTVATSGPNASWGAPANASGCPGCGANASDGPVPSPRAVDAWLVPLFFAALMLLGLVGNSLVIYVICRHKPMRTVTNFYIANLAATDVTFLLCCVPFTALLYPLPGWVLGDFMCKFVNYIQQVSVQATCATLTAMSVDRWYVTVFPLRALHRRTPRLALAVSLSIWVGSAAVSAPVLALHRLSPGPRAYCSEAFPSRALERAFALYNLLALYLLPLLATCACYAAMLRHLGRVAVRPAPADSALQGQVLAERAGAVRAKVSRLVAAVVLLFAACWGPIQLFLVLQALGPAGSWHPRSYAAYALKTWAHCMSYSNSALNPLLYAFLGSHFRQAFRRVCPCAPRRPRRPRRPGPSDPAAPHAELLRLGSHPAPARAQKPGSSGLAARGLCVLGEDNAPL
Sequence of Muscarinic acetylcholine receptor M1 (Homo sapiens) (P11229 whole entry, looked up): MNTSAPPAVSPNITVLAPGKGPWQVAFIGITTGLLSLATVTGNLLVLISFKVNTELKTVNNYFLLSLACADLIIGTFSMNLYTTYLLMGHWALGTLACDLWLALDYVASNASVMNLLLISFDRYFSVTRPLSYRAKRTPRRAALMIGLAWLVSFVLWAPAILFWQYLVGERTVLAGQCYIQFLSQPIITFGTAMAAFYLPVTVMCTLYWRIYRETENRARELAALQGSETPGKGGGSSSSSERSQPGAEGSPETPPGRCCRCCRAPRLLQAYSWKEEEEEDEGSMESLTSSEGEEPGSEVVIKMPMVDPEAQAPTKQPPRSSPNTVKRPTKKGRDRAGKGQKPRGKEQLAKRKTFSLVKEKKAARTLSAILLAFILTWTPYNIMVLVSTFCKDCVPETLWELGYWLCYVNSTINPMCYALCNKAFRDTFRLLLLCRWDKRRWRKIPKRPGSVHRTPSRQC
Sequence of D(2) dopamine receptor (Homo sapiens) (P14416 whole entry, looked up): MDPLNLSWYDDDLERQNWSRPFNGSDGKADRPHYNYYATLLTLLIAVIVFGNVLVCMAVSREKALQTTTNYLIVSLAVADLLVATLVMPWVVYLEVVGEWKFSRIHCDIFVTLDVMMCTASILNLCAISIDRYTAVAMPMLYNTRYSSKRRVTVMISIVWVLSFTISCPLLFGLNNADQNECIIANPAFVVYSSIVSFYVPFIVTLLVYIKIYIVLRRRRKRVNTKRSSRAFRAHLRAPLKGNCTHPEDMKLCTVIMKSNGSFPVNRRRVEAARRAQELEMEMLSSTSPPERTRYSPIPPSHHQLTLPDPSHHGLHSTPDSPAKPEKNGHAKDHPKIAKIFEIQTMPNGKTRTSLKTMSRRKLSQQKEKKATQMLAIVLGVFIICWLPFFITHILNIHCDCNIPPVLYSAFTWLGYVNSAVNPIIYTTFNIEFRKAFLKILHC

As to `CCCCCCCCCCCCCCN(C)C`, the activity change, negative = cytotoxicity was 2.19% [at 19 µM] in test [1], 6.35% [at 13.5 µM] in test [7], -0.358% [at 13.5 µM] in test [8] and 1.73% [at 13.5 µM] in test [9]. In addition, the activity, positive = activation in test [2] was 2.64% [at 19 µM]. The activation in test [3] is 2.68% [at 15.8 µM]; in [4] it was -0.129% [at 11.8 µM]; in test [5], -0.299% [at 13.5 µM]; in test [6], -1.12% [at 13.6 µM]; in test [10], -0.74% [at 13.5 µM]; in test [12], 12% [at 15.9 µM]. Besides, the figures for the activation in test [14], in [15] and in test [18] were 0.401% [at 15.8 µM], -0.847% [at 19 µM] and 0.215% [at 19 µM], respectively. The activity, negative = inhibition in test [11] was 2.96% [at 12.7 µM]; in test [13], 5.47% [at 12.6 µM]. Further, the activity change, negative = inhibition was -9.63% [at 18.9 µM] in test [16], -1.54% [at 19 µM] in test [17] and -0.238% [at 18.9 µM] in [19].
Consider `CCCCCCCCCCCCN1CCOCC1`, for which the Potency result in test [1], in test [2], in [5], in test [7], in [8] and in test [9] was “inactive” each time. In addition, the Potency result in test [10], in test [11], in test [13], in [14], in test [16] and in test [17] was “inactive” each time. The Potency result in test [20] and in test [19] was “inactive” in each case. For the same compound, the outcome in [4] was inactive.
For `C[C@H]1O[C@H](O[C@H]2[C@H](O)[C@@H](O)[C@@H](O[C@H]3[C@H](O)[C@@H](O)[C@H](O)O[C@@H]3CO)O[C@@H]2CO)[C@H](O)[C@@H](O)[C@@H]1N[C@H]1C=C(CO)[C@@H](O)[C@H](O)[C@H]1O`, the Potency result in test [1], in test [2], in test [5], in test [6], in test [7] and in test [8] was “inactive” each time. Moreover, the Potency result in [9], in test [10], in test [15], in test [16], in test [17] and in test [20] was “inactive” each time. For the same compound, the Potency entry in [18] and in [19] was “inactive” in each case.
Regarding `CCN(CC)c1ccc(N)cc1`, the values for the Potency in [1] and in test [2] were 22.3 µM (active) and 31.5 µM (active), respectively. For the same compound, in [4], the outcome was inactive. In addition, the Potency entry in test [5], in test [6], in test [8], in [9], in [10] and in [11] was “inactive” throughout. The Potency result in test [12], in test [13] and in [17] was “inactive” in each case.
Turning to `CCc1cccc(CC)c1NC(=O)CN(CC(=O)O)CC(=O)O`, the Potency entry in [1], in test [2], in test [5], in test [6], in test [7] and in [8] was “inactive” in each case. Moreover, the Potency result in test [9], in [10], in test [11], in [12], in test [13] and in test [14] was “inactive” each time. Also, the Potency result in test [15], in test [16], in test [17], in [18] and in test [19] was “inactive” in each case. Also, the result in test [3] and in [4] was inactive.
On to `CCCCOCC`, for which the Potency entry in test [1], in test [2], in [5], in [6], in test [7] and in test [9] was “inactive” each time. Besides, the Potency result in test [10], in test [11], in [12], in test [13], in test [14] and in [15] was “inactive” in each case. The Potency result in test [16], in [17], in [18] and in test [19] was “inactive” each time. For the same compound, the result in test [3] and in test [4] was inactive. Moreover, the Potency in test [8] was 1.62 µM (active).
As to `NS(=O)(=O)c1cc(C2(O)NC(=O)c3ccccc32)ccc1Cl` (stereo not given), the Potency entry in test [1], in test [2], in test [5], in test [6], in [7] and in test [8] was “inactive” each time. The Potency entry in test [9], in [10], in [15], in test [16], in test [17] and in test [20] was “inactive” in each case. Besides, the Potency entry in test [18] and in [19] was “inactive” each time.
On to `CNC(=O)c1cc(Oc2ccc(NC(=O)Nc3ccc(Cl)c(C(F)(F)F)c3)cc2)ccn1`, for which the Potency in test [1] is 26.6 µM (active). Moreover, the Potency entry in test [2], in [5], in test [6], in test [8], in test [9] and in test [12] was “inactive” each time. The Potency entry in test [13], in test [14], in [17], in test [18] and in test [19] was “inactive” throughout. For the same compound, the result in [4] was inactive.

Source of the values: PubChem BioAssay (Tox21).
